An excerpt weighted towards active compounds, which were near 11% of everything screened.
Pf growth 48h: inhibits P. falciparum growth in the first generation, 48 h | 5.9% of 310,000 active | AID 504832 | P. falciparum luciferase growth in erythrocytes, 48 h | Potency, µM (top dose mostly 28.7 µM), actives largely listed as inhibitors
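Firefly luciferase activity from engineered P. falciparum reports growth; inhibitors lower the luminescent signal. Cultures contained 2% hematocrit erythrocytes at 0.1% final parasitemia.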
Pf growth 96h: P. falciparum growth inhibition at 96 hour, primary screen for plastid delayed-death inhibitors; AID 504834; Potency, µM (highest dose often 28.7 µM), actives largely listed as inhibitors; 6.9% of 320,000 active; P. falciparum luciferase reporter growth, 96 h
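96 h incubation, 37 C, 5% CO2, of luciferase-reporter P. falciparum-infected RBCs (2% hematocrit, 0.05% parasitemia final) with test compounds; endpoint luminescence.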
Sm TGR inh: S. mansoni TGR enzyme inhibition; Potency, µM (series often up to 114 µM), actives largely listed as inhibitors; Q962Y6; 3% of 360,000 active; AID 485364; purified TGR, DTNB reduction, TNB absorbance 405 nm; note: nearly all actives have a fitted effect of over 60% in size
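Kinetic colorimetric format: TGR-catalysed, NADPH-driven DTNB reduction monitored via TNB absorbance. Enzyme dispensed at 20 nM; compound exposure 15 min at room temperature before reaction start.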
AMA1-RON2 inh: disrupts binding of P. falciparum AMA1 to RON2; AlphaScreen AMA1-biotinylated RON2 peptide binding; Potency, µM (top dose mostly 58.2 µM), most hits filed as inhibitors; 0.2% of 360,000 active; note: nearly all actives have a fitted effect of over 45% in size
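AMA1 (3D7) with his tag at 25 nM final met compounds first, then biotinylated RON2 peptide at 25 nM; detection used donor plus acceptor beads, 10 µg/mL apiece, read by AlphaScreen after 30 min at room temperature.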
NS1 inh: inhibitors of influenza NS1 protein function; AID 2326; 0.4% of 270,000 active; Potency, µM (highest dose often 46.1 µM); calls by dose curve; note: actives are rising curves; nearly all actives have a fitted effect of over 50% in size
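OD600 was taken as the measure of yeast growth restored by compound in an NS1-expressing S. cerevisiae strain. Cells had been washed out of glucose medium and diluted 1:100 into galactose -URA medium, pH 6.0.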
Of the large screens only hits and unclear results are named; the others gave an inactive call. Unless noted, calls come from the whole dose curve; as a rule, active = well fitted curve in the direction sought with a large enough effect; inconclusive = small, poorly fitted or top-dose-only effect, or another doubt; inactive = no such curve, though single readings can be large; an effect the other way counts as inactive or inconclusive.

Cc1cccc(N(C(=O)CCC(=O)Nc2nccs2)C(C(=O)NC(C)(C)C)c2ccc(O)cc2)c1 (stereo unspecified)	Pf growth 48h inconclusive, NS1 inh inconclusive (no result: Sm TGR inh)
O=C(O)CN1C(=O)C2(OCCO2)c2cc(Br)ccc21	none (no result: Pf growth 48h, Pf growth 96h, Sm TGR inh, NS1 inh)
Cc1nc(-c2ccccn2)nc(SCC(=O)c2ccccc2)c1Cl	Pf growth 48h 14.7µM, Pf growth 96h 5.22µM
Cc1nn(-c2ccccc2)c(N2CCCCC2)c1/C=N/O	none
O=c1c(-c2ccc(Cl)cc2)coc2c(CN3CCOCC3)c(O)ccc12	Pf growth 48h 8.28µM, Pf growth 96h 10.4µM, NS1 inh inconclusive
O=C(Nc1ccccc1)N(Cc1ccccc1)Cc1ccccc1	none
CSCCCNC(=S)N1CCN(S(=O)(=O)c2cccc(C(F)(F)F)c2)CC1	Pf growth 48h 10.4µM
COC(=O)c1ccc(NC(=O)CSc2nc(=O)[nH]c3c2CCCC3)cc1	none (no result: Pf growth 48h, Pf growth 96h, AMA1-RON2 inh, NS1 inh)
Cn1cc([N+](=O)[O-])c(C(=O)Nc2ccc(-c3nc4ccccc4o3)cc2)n1	none
CC1(C)CC(=O)C2=C(C1)Oc1nc3ccccc3cc1C2C(C#N)C#N (stereo unspecified)	Pf growth 48h 0.657µM
O=C(NC1CCCC1)c1ccc(Cl)c(S(=O)(=O)N2CCCCC2)c1	Pf growth 48h inconclusive
CCOc1ccccc1Oc1c(C)oc2cc(OC(=O)c3ccco3)ccc2c1=O	Sm TGR inh 35µM
C[C@@H]1C[C@H]2OC(=O)C3(CO3)[C@H]2[C@H](O)[C@]2(C)C(=O)C3OC3[C@@H]12 (stereo partly specified)	Pf growth 48h 12µM, Pf growth 96h inconclusive (no result: AMA1-RON2 inh)
OC1(c2ccc(Br)cc2)CCNCC1	Sm TGR inh 50µM (no result: Pf growth 96h)
Cc1cc(C)n(-c2ncnc3sc4c(c23)CCCC4)n1	Pf growth 96h 13.1µM
COc1ccc(OC)c(/C=N\NC(=O)c2ccc(-c3ccccc3)cc2)c1	Pf growth 96h inconclusive
O=C(N/N=C/c1cc(O)ccc1Br)c1cccnc1	Pf growth 48h 13.1µM
CN(C(=O)c1cccs1)C1(C)CCS(=O)(=O)C1 (stereo unspecified)	Pf growth 96h 10.4µM
CCS(=O)(=O)c1ncc(Cl)c(C(=O)Nc2ccc(S(=O)(=O)N3CCC(C)CC3)cc2)n1	Sm TGR inh 0.45µM
Nc1c(C(=O)Nc2ccccc2Cl)c2ccccn2c1C(=O)c1ccccc1	none (no result: Pf growth 48h, Pf growth 96h, AMA1-RON2 inh, NS1 inh)
CCc1ccc(CNc2ccc3c(c2)ncn3CC)cc1	Sm TGR inh 4.5µM, AMA1-RON2 inh inconclusive
CCOC(=O)C(C)NC(=O)C1CCN(c2ncnc3c2nc2n3CCCCC2)CC1 (stereo unspecified)	none (no result: Pf growth 48h, Pf growth 96h, AMA1-RON2 inh, NS1 inh)
NS(=O)(=O)c1ccc(CCNCc2cc(Br)ccc2OCc2ccccc2)cc1	Pf growth 48h 13µM
O=C(N/N=C/c1cc2c3c(c1O)CCCN3CCC2)c1ccccc1O	Pf growth 48h 3.3µM, Pf growth 96h 2.6µM, Sm TGR inh inconclusive, AMA1-RON2 inh inconclusive
COc1ccc(NC(=O)c2cc(-c3ccccc3)nc3c2c(C)nn3-c2ccccc2)c(OC)c1	Pf growth 48h inconclusive, Pf growth 96h inconclusive
CC1=C(C)/C(=N\OS(=O)(=O)c2ccccc2)C=CC1=O	Pf growth 96h 13µM, Sm TGR inh 2.5µM, AMA1-RON2 inh inconclusive (no result: Pf growth 48h)
COc1ccc(C(=O)N2CCOC2CNC(=O)C(=O)NCc2ccccc2Cl)cc1 (stereo unspecified)	Pf growth 48h inconclusive
Cc1ccc(NC(=O)C2CCN(S(=O)(=O)c3ccc4c(c3)NC(=O)C(C)S4)CC2)cc1C (stereo unspecified)	Pf growth 48h 10µM, Pf growth 96h inconclusive
CC(=O)Nc1sc(N/N=C\c2ccccc2)nc1-c1cccs1	Pf growth 48h inconclusive, Pf growth 96h inconclusive
CCOc1nc(NCCO)nc(NCCC2=CCCCC2)n1	Pf growth 48h inconclusive, Pf growth 96h 8.3µM
Cc1cc(C)n(-c2nc(NCCN(C)C)c3c4c(sc3n2)CCCC4)n1	Pf growth 48h inconclusive
Cc1nnc(SCC(=O)N2CC(=O)Nc3ccccc32)n1Cc1ccccc1	Pf growth 48h inconclusive
COc1ccccc1OCC(=O)N(Cc1nc(-c2ccc(Cl)cc2)no1)C(C)C	Pf growth 96h 4.15µM (no result: Pf growth 48h)
O=C(C1CCN(S(=O)(=O)c2ccc3c(c2)OCCO3)CC1)N1CCc2ccccc21	Pf growth 48h inconclusive, Pf growth 96h 10µM
Fc1ccc(CNc2nc(-c3ccco3)cc(C(F)(F)F)n2)cc1	Sm TGR inh 25.1µM
Cc1cc(Oc2ccc(=O)n(C)n2)nc(Oc2ccc(=O)n(C)n2)n1	Pf growth 96h 10µM
CCOc1cc(CNCCc2ccc(S(N)(=O)=O)cc2)ccc1OCc1ccccc1	Pf growth 48h inconclusive, Pf growth 96h inconclusive
Cc1ccc(C)c(NC(=O)c2ccc3c(O)c(S(=O)(=O)c4ccc(Cl)cc4)c(=O)[nH]c3c2)c1	none (no result: Pf growth 48h, Pf growth 96h, AMA1-RON2 inh, NS1 inh)
O=C(Cn1ncc(Cl)c(Cl)c1=O)NC1CCCCC1	Pf growth 96h inconclusive, Sm TGR inh 25µM (no result: NS1 inh)
Cc1cc(CNC(=O)Cn2nc(C)c([N+](=O)[O-])c2C)c2ccccc2n1	Pf growth 96h inconclusive (no result: NS1 inh)
CCCCCn1c(=O)[nH]c2cc(C(=O)NCc3ccc(F)cc3)ccc2c1=O	none (no result: Pf growth 48h, Pf growth 96h, AMA1-RON2 inh, NS1 inh)
Cc1cc(NC(=O)CCC(=O)N(CCC(C)C)C(C(=O)NCC2CCCO2)c2ccccc2C)no1 (stereo unspecified)	Pf growth 48h inconclusive
C=CCn1cc(C(=O)NCCN(CC)CC)c(=O)c2cc(S(=O)(=O)N3CCCCCC3)ccc21	Pf growth 48h 10µM, Pf growth 96h 8.3µM
CC(C)Cn1c(=O)c(-[n+]2ccccc2)c([O-])c2ccccc21	Pf growth 96h 13µM (no result: NS1 inh)
CCN(CC)S(=O)(=O)c1ccc(N2CCCC2)c(NC(=O)c2ccccc2OC)c1	Pf growth 48h inconclusive, Pf growth 96h 10µM
O=[N+]([O-])c1ccc2ccn(C3OCC(O)C(O)C3O)c2c1 (stereo unspecified)	none (no result: Sm TGR inh)
O=C(c1ccc(Cl)cc1)N1CCCCC(Cl)C1=O (stereo unspecified)	none (no result: NS1 inh)
CCN(CC)S(=O)(=O)c1ccc(N2CCOCC2)c(NC(=O)COc2ccc(OC)cc2)c1	Pf growth 48h inconclusive, Pf growth 96h inconclusive (no result: NS1 inh)
COC(=O)c1ccc(C2C(C#N)=C(N)Oc3cc(N)ccc32)cc1 (stereo unspecified)	Pf growth 96h 12µM
